Whole data set: some 59,000 sequences, median the read-out near -0.00055, cut for the lowest 2% near -2. This excerpt belongs to a sample that is enriched for the lowest values.

Among the data in PubChem BioAssay AID1159506 (National Center for Advancing Translational Sciences (NCATS), 2015) are seed-corrected z-score values, retold here.

The nature of this experiment: Identification of proteins required for the processing of the EWS-FLI1 nascent transcript.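 Further: robust z of luciferase light less the median z of siRNAs with the same seed.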 The note with it: TC32 Ewing sarcoma NR0B1-luc vs CMV-luc (EWS-FLI1 target promoter against control promoter), 48 h; screened at 20 nM (by protocol). The method, then: Ewing sarcoma (ES) cells depend on the EWS-FLI1 fusion transcription factor for cell survival. Using an assay of EWS-FLI1 activity and genome-wide siRNA screening we have identified proteins required for the processing of the EWS-FLI1 nascent transcript. Parallel genome-wide siRNA-mediated RNAi screens were conducted in Ewing sarcoma TC32 cell lines expressing a luciferase (luc) reporter protein driven by either the promoter of the EWS-FLI1 target gene NR0B1 (TC32-NR0B1-luc) or the CMV promoter (TC32-CMV-luc). Luciferase activity was assessed 48 hours post siRNA-transfection.
Twenty microl of serum-free media containing Lipofectamine RNAiMax (0.05 microl) was added to wells containing siRNA (0.8 pmol). Lipid and siRNA were allowed to complex for 45 min at ambient temperature before addition of 600 cells in RPMI-1640, 20% FBS to yield final transfection mixtures containing 20 nM siRNA in RPMI-1640, 10% FBS. Luciferase expression was measured using OneGlo (Promega, Madison, WI). The genome-wide screening campaign was conducted using Ambion's human genome library version 4.1 (Ambion, Austin TX). This library targets approximately 21000 human genes, three siRNAs per gene. Each siRNA is arrayed in an individual well of a 384-well plate. Parallel transfections were conducted in TC32-NR0B1-luc and TC32-CMV-luc cell lines and luciferase expression (OneGlo, Promega) was assayed 48 h later on a PerkinElmer Envision 2104 Multilabel plate reader (PerkinElmer, Waltham, MA). Qiagen's AllStars Negative control was incorporated on all screening plates for normalization (16 wells per plate). Qiagen, Germantown, MDsiGL4 was incorporated as a positive transfection control (16 wells per plate) on all plates. […] The raw luciferase data for the NR0B1- and CMV-luc screens were normalized and z-score-MAD transformed using standard methods (Chung et al., 2008). The miRNA-like seed sequence of every siRNA was determined and the median z-score for all siRNA sequences with the same seed sequence was calculated. This z-score was subtracted from the z-score associated with each siRNA with that seed sequence to generate a seed-adjusted z-score value (Z) that was used when the results for the three siRNAs corresponding to each gene were compared (Marine et al., 2012)
For UAGGCGAUGAAGAGCGUGC against MC1R, the seed-corrected z-score came out at 0.184. Take UUUGGAACUGGUCAUGUGU against RPL29P30: the seed-corrected z-score is -3.1. With UUCUGUACGCAGGUGAUUG against COL1A1 the figure was 0.0612. With UAAUGUCCAAGAUGGUCAC against CELSR1 the figure was 0.481; with UCUAUAUCUCCGUAAUUCC against TRRAP, -2.5; with UUAGAGUCCAGAUUCAGGA against ST3GAL3, 0.675.

For the sequence UUCGUGAUCAUCUUCUCAC against PHYH, the seed-corrected z-score is 0.854. For the sequence UCAUAUACAGCAAACGGGC against RHOJ, the seed-corrected z-score turned out to be -0.695. With UCAUUUUGAAUUGAAGAUG against FAM76A the figure was 0.228; with UCUGGUGGUGGUCUGAGUC against ZFP64, -3.19. In the case of UUCAGUUCUAGAGGUCUGC against TMEM53, the seed-corrected z-score is -0.0791. With UAUAGCGAAGGGACAAACC against LRRTM3 the figure was 0.0787. For AGAGUUUCCUGAGUCUUCU against TPD52L2, the seed-corrected z-score is -2.41. AAACAGGAAGGUGCUAUCG against GALT yielded a seed-corrected z-score of -0.3. With UUUGGUGACUGGACCGUUC against TRIM24 the figure was -0.553. With UGAUGUCUACAAUAUCACC against RPL21P20 the figure was -2.36. UUAGCAUGAUGAUCAAGGC against LIN28B came in with a seed-corrected z-score of 0.22. With UCUAGAUACUUAAUGGUGC against LAMP2 the figure was 0.192; with UCGUUGCUCAGCAUCAAUC against SBNO1, -0.827.

The sequence UCCUCAUGUAUUUUGGUCC against ELOVL5 displayed a seed-corrected z-score of -0.118. For GAAUUUCAGCCGUAGCACG against TMUB1, the seed-corrected z-score is -2.19. With UAUGUACUUCAGGCGCCUG against SLC35A2 the figure was 0.271. As for AACCGAGUCAGAAUGGUGC against SDC1, the figure is 0.384; as for UAAGUAGACGUGCAGAUCA against MFSD6L, 0.136; as for UAUAUCGACAGCUCAGCUC against SUPT6H, -4.43. With UUAGCUCCAAGUCUUGCAG against HDLBP the figure was 0.263. In turn, AAAAUAGAGGUCACCAUAC against C1orf35 displayed a seed-corrected z-score of 0.456. As for UUCUAUUUAGGAGAGCUUC against RPS16P10, the figure is -1.32; as for UUUCAUAGAUUAGCACUCC against PRKACB, -0.257; as for UGUUUUGCCGUCGAGGUGC against LOC642620, 0.782. With UAACAUACACUAGAUCGCC against FOLH1 the figure was -3.06; with UUGAUUUCCACUCCUUUUG against SGCD, -0.522. On to UAUGGAACUGUAUAUAGGA against EVA1C, for which the seed-corrected z-score was 0.1. With AUAUGUUCAAGGUGAUUCG against OR6K2 the figure was -0.456. On to UAAUGUCCCAAUCGUAUUG against UXS1, for which the seed-corrected z-score is 0.872. As for UUGGGUCCGAGGAACAACU against ZNF469, the seed-corrected z-score is 0.678. The sequence UUCUGCGUCACUUUCUACC against CRNKL1 registered a seed-corrected z-score of -0.902.

Take AACUUCUUCAAGGUAAUUG against PJA1: the seed-corrected z-score is 0.88. AAUGUUGACACGUCUCCUG against TOB1 returned a seed-corrected z-score of 0.235. With AUAAUAUGAUUCCUAAUCC against FAM188A the figure was 0.685. With UGUUGUAGGAAUAGCCUGG against PITX2 the figure was -2.28. With UAAGUAUAACCAUCUGUUC against OR6C2 the figure was 0.149; with UACGUCAAACGGAACUUCC against LRPPRC, -0.194; with UCAGGGUGCAGCAUGAAUC against LOC338667, 0.765.

UACUUUACAACAUAUGGGC against STK3: the seed-corrected z-score came to -0.0972. As for AAAGUAGUCACCUGGACCA against ODF3, the figure is -2.14; as for UUUUGUGCAUAGACCAUAG against DHRS12, -0.542.

Sequence UGGAAUAUAAAACCCGUGC against FUNDC2P2 returned a seed-corrected z-score of -0.0349. As for UUCCUCAUGAGCACCAUCC against TEDDM1, the figure is 0.185; as for UUUGUUUCUACCAUUCCCA against PPIL1, -2.34. As for UUCAUAUAUACUCUGAUUC against C1DP3, the figure is 0.587; as for UCAGGUAGAGCAUAGCUUG against SPX, -1.13.

Sequence AAUGCGAUUAUUGUCUGUC against CCT3 showed a seed-corrected z-score of 0.0264. Consider ACUGCUUUCCUUAAAAUCC against CCDC40, for which the seed-corrected z-score is -3.74. With UUGAGUGAGAAGAUCAGUG against PAH the figure was -0.365; with AUAUGAUUCCCAAUUAAUG against TMEM119, 1.74; with UUGCGUUCAGGAAUAUCCG against MARK3, 0.476.

UUCCUUAAGGUGUCCCUCC against HSPA12A showed a seed-corrected z-score of 0.369.

Regarding UAUCUGAAGAUCUAGACUC against ZNF280D, the seed-corrected z-score is -0.0696. With AAACCUAAGAAUACAAGUU against SAR1A the figure was 0.849; with UCUGUUCAAUACUUAAACC against PRUNE2, -0.544; with UCUGUCAUCUUUUUGGGUG against PSMD8, -4.18. In the case of UUUGAUGCCGUCAUCAUCC against TMEM106C, the seed-corrected z-score is 0.22. As for UCUUGCAACAGAGCCCUGA against TESK1, the figure is -0.681; as for UUGUAUACAAGUGUCCACC against KCTD6, -2.54. As for UAGAUGCUCAGGGAUCACC against AS3MT, the figure is 1.06; as for UAUGUAUCUACCCAUCCGC against ATG3, -1.27.
